In PubChem BioAssay (Tox21):
Inconclusive results are not listed. Entries that show only a call come without a potency. Active and inactive are the calls of the source. The call rests on the fitted dose curve; in most records, active means well fitted inhibition curve with a large enough effect in the signal ratio in the repeat runs, with a control signal flat; inconclusive means weak or mixed curves, or effect the other way; inactive means flat fitted curve, though single readings scatter; the % refers to the signal ratio.

The molecules below were run against D(2) dopamine receptor (Homo sapiens) (UniProt P14416) (assay: Dopamine D2 receptor (DRD2) small molecule antagonists, cell-based qHTS assay (AID 1963595)). Details: HEK293-DRD2 cAMP HTRF antagonist mode; series mostly up to 92.4 µM.
D(2) dopamine receptor (Homo sapiens), sequence (P14416 whole entry, looked up): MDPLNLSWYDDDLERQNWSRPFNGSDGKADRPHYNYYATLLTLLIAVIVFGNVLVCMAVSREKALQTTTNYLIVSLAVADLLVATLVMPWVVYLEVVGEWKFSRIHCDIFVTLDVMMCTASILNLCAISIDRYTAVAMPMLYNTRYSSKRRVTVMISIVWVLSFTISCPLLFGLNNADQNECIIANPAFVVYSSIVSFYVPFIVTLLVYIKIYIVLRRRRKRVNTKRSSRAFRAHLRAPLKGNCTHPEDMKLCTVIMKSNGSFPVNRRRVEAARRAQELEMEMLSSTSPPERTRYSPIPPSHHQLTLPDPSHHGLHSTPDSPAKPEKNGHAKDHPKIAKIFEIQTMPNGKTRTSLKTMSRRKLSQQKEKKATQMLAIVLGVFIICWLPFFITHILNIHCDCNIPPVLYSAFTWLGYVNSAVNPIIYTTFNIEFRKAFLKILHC
From the text: National Center for Advancing Translational Sciences [NCATS]
Division of Preclinical Innovation [DPI]
U.S. Environmental Protection Agency [EPA]
National Institutes of Environmental Health Sciences [NIEHS]
National Toxicology Program [NTP]
U.S. Food and Drug Administration [FDA]
DRD2 is the D2 subtype of the dopamine receptor, which is coupled to Gi subtype of G protein-coupled receptor. This G protein-coupled receptor inhibits adenylyl cyclase activity. The DRD2-HEK293 cell line stably expressing D2 dopamine receptor can be used for screening agonists and antagonists of interactions between D2 and its ligands. The Hek293-DRD2 cAMP assay is based on HTRF technology. It measures changes of cAMP accumulation in response to Gi coupled GPCR activation or inhibition.
Tox21 Assay Protocol Summary:
DRD2-Hek293 cells were dispensed at 600 cells/3uL/well in 1536-well white plates using a Multidrop Dispenser. After the assay plates were incubated at a 37 C/5% CO2 incubator for 24 h, 1 uL of Ro20-1724 at final concentration of 0.1 mM was transferred to the assay plate by a Flying Reagent Dispenser. Following Ro20-1724 addition, 23 nL of compound dissolved in DMSO, positive controls or DMSO only was added to the assay plates via Wako pintool station. The assay plates were incubated at room temperature for 10 min. Next, 1 uL of mixture of NKH477 (final concentration at 200 nM) and quinpirole (final concentration at 12 nM) was added into the plates. After the assay plates were incubated at room temperature for an additional 30 min, 2.5 ul/well of cAMP-d2 and 2.5 ul/well of anti-cAMP-cryptate were added respectively into the assay plates using a Flying Reagent Dispenser. The plates were incubated at room temperature for 1 h. The fluorescence intensity in the plates was measured at 340 nm excitation and 665 & 620 nm emission by an Envision plate reader.

| Compound | Potency |
| --- | --- |
| CCCc1ccc(O)cc1 | inactive |
| FC(F)(F)C(F)(F)C(F)(F)C(F)(F)C(F)(F)C(F)(F)CCI | inactive |
| CCCC(=O)Nc1ccc(O)c(C(C)=O)c1 | inactive |
| CCN(CC)S(=O)(=O)c1ccc(C(=O)O)cc1 | inactive |
| NCC1CCCC(CN)C1 (stereo not given) | inactive |
| CC(C)c1ccc2c(C(C)C)cc(C(C)C)c(S(=O)(=O)O)c2c1 | inactive |
| CCCCOCCOCCOCCCC | inactive |
| CC(=O)c1ccc2c(c1)CCCC2 | inactive |
| CCCCC1CCC(O)CC1 (stereo not given) | inactive |
| NC(=O)c1ccc(N)cc1 | inactive |
| O=C(Oc1ccccc1)c1ccccc1 | inactive |
| O=CC1CC1 | inactive |
| O=Cc1ccccc1C=O | inactive |
| C=C(C)C(=O)OC(C)C | inactive |
| CN(C)/N=N/c1nc[nH]c1C(N)=O | inactive |
| CCOC(=O)N1CCC(=C2c3ccc(Cl)cc3CCc3cccnc32)CC1 | inactive |
| CC12CC3CC(C)(C1)CC(N)(C3)C2 | inactive |
| OCCOCCN1CCN(C2=Nc3ccccc3Sc3ccccc32)CC1 | inactive |
| O=C1C=CC(=O)O1 | inactive |
| O=C1OC2(c3cc(Br)c(O)c(Br)c3Oc3c2cc(Br)c(O)c3Br)c2c(Cl)c(Cl)c(Cl)c(Cl)c21 | inactive |

| Compound | Potency |
| --- | --- |
| Nc1c2ccccc2nc2ccccc12 | inactive |
| Cc1ccccc1N=O | inactive |
| O=c1cc(-c2ccccc2)oc2ccccc12 | inactive |
| Cc1ccc(C(=O)C(=O)O)cc1C | inactive |
| CCCCCCN | inactive |
| C[N+]1([O-])CCOCC1 | inactive |
| C/C=C/C(=O)O | inactive |
| CCCCCCCCC(=O)OCC | inactive |
| O=C1CCN(c2ccccc2)N1 | inactive |
| CCC(C(=O)OCCOCCN(CC)CC)c1ccccc1 (stereo not given) | inactive |
| N#Cc1ccc(C2CCCc3cncn32)cc1 (stereo not given) | inactive |
| Cc1ccc(C(=O)O)cc1 | inactive |
| C/C=C/c1ccc(OC)c(OC)c1 | inactive |
| CC(c1cc2ccccc2s1)N(O)C(N)=O (stereo not given) | inactive |
| O=c1[nH][nH]c(=O)c2cc([N+](=O)[O-])ccc12 | inactive |
| O=S(=O)(O)CC(O)CCl (stereo not given) | inactive |
| CCC(=O)Nc1cccc(N)c1 | inactive |
| CN(C)N=Nc1ccccc1 | inactive |
| N#C[C@@H]1C[C@@H]2C[C@@H]2N1C(=O)[C@@H](N)C12CC3CC(CC(O)(C3)C1)C2 | inactive |
| C=C(C)[C@H]1CC=C(C)CC1 | inactive |
